Screens: PubChem BioAssay, National Center for Advancing Translational Sciences (NCATS)
Shown are actives, neighbours in structure and some others; about 1.5% of the full set was active somewhere.
Akt phos inh: HTS Assay for Inhibitors of Akt Phophorylation: Primary Screen | Neuro2A IGF-stimulated pAkt S473 HTRF, 20 min; hits give low values | hit rate 0.32% among 360,000 | activity change, % for hits at 50 µM; in the data active = activity change below about -80%; inconclusive = mostly about -51% to -80%; note: % is set by controls: 0 for no effect and ±100 for the full control effect
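Neuro2A cells (4,500/well, DMEM with 0.5% FBS) were treated with compound at a single 50 µM final concentration, stimulated with 6 nM IGF for 20 min at 37 °C, and lysed. Phospho-Akt Ser473 was read by HTRF as 665/615 ratio ×10^4.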
PINK1 expr mod: A Quantitative High throughput Screen to Identify Chemical Modulators of PINK1 Expression. PINK1 immunofluorescence, high-content cytometry, 24 h. Potency, µM (highest dose often 76.6 µM), inactives show at the highest dose activation (PINK1 increase), usual class: activators. hit rate 0.2% among 410,000; active = well fitted activation curve with a large enough effect; inconclusive = small, poorly fitted or top-dose-only effect; cell line not stated here; note: potency is the fitted concentration of half-maximal effect; % of control where 0% means no effect; nearly all actives have a fitted effect of over 65% in size
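Stable cell line, 250 cells/well, 12 h attachment; compounds pinned at 5 concentrations, 24 h; CCCP control. Fixed with nuclear dye, primary antibodies 12 h at 10 degrees C, secondary plus cell stain; laser-scanning cytometer read.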
BRCA1 expr act: qHTS Assay to Identify Small Molecule Activators of BRCA1 Expression | hit rate 1.1% among 380,000 | Potency, µM (titrated, usually from 46.1 µM), for inactives: top-dose activation, usual class: activators | MCF7-BRCA1-FFLuc reporter, luminescence, 48 h; response scale: scaled: vehicle 0%, 10 µM genistein 100%; note: potency is the fitted concentration of half-maximal effect; nearly all actives have a fitted effect of over 80% in size
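Luminescence from a BRCA1-driven firefly luciferase in MCF7 cells was the read-out, taken 15 min after substrate addition following 48 h compound exposure at 37 °C. Data were normalized to a 10 microM genistein control and DMSO vehicle.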
TCR act: Activators of T cell receptors: qHTS campaign; 330,000 tested, under 10 active; Potency, µM (titrated, usually from 9.22 µM), for inactives: at the highest dose activation of IL-2 secretion, most hits filed as activators; primary human leukocytes, anti-CD3, IL-2 HTRF, 48 h; note: % of control where 0% means no effect
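TCR engagement came from a-CD3 beads alone, with compounds added to primary human leukocytes for 48 hr. Secreted IL-2 bridged europium cryptate- and d2-labelled anti-IL-2 antibodies, giving FRET emission at 665nm after 320nm excitation.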
Numbers without * were called inactive; i = inactive; u = inconclusive; x = no result given; [ ] = dose if it differs, or a comment. Unless noted, calls come from the whole dose curve; as a rule, active = well fitted curve in the direction sought with a large enough effect; inconclusive = small, poorly fitted or top-dose-only effect, or another doubt; inactive = no such curve, though single readings can be large; an effect the other way counts as inactive or inconclusive.

SMILES	Akt phos inh	PINK1 expr mod	BRCA1 expr act	TCR act
COc1cc(C)cc2oc(=O)c(CC(=O)NCc3cccc(Cl)c3)c(C)c12	x	11.6%	x	x
Cc1cccc2nc(CNC(=O)CN3Cc4ccccc4OC(c4ccccc4F)C3)cn12 (centres undefined)	x	-1.1%	x	x
Cc1ccc(NC(=O)C(=O)NC2CCCCC2)cc1	i	u	1.26µM*	-6.3%
CC(=O)Nc1ccc(C(=O)OCc2ccccc2Br)cc1	i	3.8%	62.4%	-4.4%
COc1ccc(CCN2C(=O)c3[nH]nc(-c4ccccc4O)c3C2c2ccccc2)cc1 (centres undefined)	x	1.4%	x	x
Cc1cc(C)cc(NC(=O)Nc2ccc3c(c2)CCC3)c1	i	13.0%	51.6%	4.0%
CCSc1nsc(NC(=O)Nc2ccc(F)cc2F)n1	i	22.4µM*	1.9%	x
CC(C)Oc1cccc(C(=O)NC(=S)Nc2ccccc2)c1	i	-0.6%	12.6µM*	2.2%[46.1 µM]
O=C(Cn1cc(SCc2ccccc2Cl)c2ccccc21)N1CCOCC1	i	4.5%	11.2µM*	0.8%[46.1 µM]
COCC(=O)Nc1cc(C(=O)NC2CCCc3ccccc32)c2c(c1)nc(-c1ccncc1)n2C (centres undefined)	x	0.5%	x	x
COc1ccccc1OCc1ccc(C(=O)OCC2CCCO2)o1 (centres undefined)	-119.1%*	0.7%	53.6%	-2.2%
CCCCCc1ccc(-c2ccc(OC)cc2)nc1	i	-2.7%	8.91µM*	0.8%
CCOC(=O)/C(C#N)=C(C)/C=C1\Sc2ccccc2N1CC	i	u	3.16µM*	-4.1%[46.1 µM]
O=C(CCCc1ccccc1)c1ccc2c(c1)OCCO2	-124.5%*	-0.3%[38.3 µM]	-77.6%	-0.9%[46.1 µM]
CCSc1nnc(C(C)NS(=O)(=O)c2cccc(Cl)c2C)n1C (centres undefined)	x	0.6%	x	x
COc1ccccc1NC(=S)N/N=C/c1ccc(O)cc1	i	0.0%	3.16µM*	-5.5%[46.1 µM]
C=CCn1c(N)c(C(=O)N2CCOCC2)sc1=S	i	6.2%[38.3 µM]	-30.1%	-11.4%
Cc1ncc2c(c1CNC(=O)c1ccccc1F)CCN(C(=O)c1csc(-c3cccs3)n1)C2	x	0.7%	x	x
COC(=O)CC(NC1CCN(c2nc(C)c3cc4c(cc3n2)CCC4)CC1)C(=O)OC (centres undefined)	x	-0.3%	x	x
O=C(Nc1ccc(NC(=O)c2ccco2)cc1)c1cnccn1	i	-1.2%	12.6µM*	4.9%
CN(C)/C=C/C(=O)c1ccc(Cl)cc1	i	-0.6%[38.3 µM]	45.3%	-5.4%
CCc1nc2cc(C(=O)N(C)CC3CCCN(C)C3)cc(NC(=O)c3ccccc3OC)c2n1C (centres undefined)	x	0.5%	x	x
N=c1oc2ccccc2cc1C(=O)NC1CCCCCC1	i	3.0%	4.47µM*	-8.6%
O=C(CCNC(=O)c1ccco1)Nc1ccc(Cl)cc1	i	1.2%	14.7%	8.5%
O=C(Nc1ccccc1)c1cccc2c(=O)c3c([nH]c12)CCCC3	x	2.7%	x	x
SMILES	Akt phos inh	PINK1 expr mod	BRCA1 expr act	TCR act
CCOC(=O)c1c(NC(=O)CC2Nc3ccccc3NC2=O)sc(C)c1C (centres undefined)	i	12.6µM*	-0.5%	0.6%[46.1 µM]
CCC(=O)Oc1ccc(NC(=O)c2ccco2)cc1	i	-0.2%	66.9%	-3.7%
Cn1c2ccccc2c(=O)c2ccc(Cl)cc21	i	0.4%	14.1µM*	x
CCN1CCCC1CNC(=O)c1cnn(-c2nccc(-c3ccco3)n2)c1C1CC1 (centres undefined)	x	-1.2%	x	x
CCOC(=O)C1CCN(S(=O)(=O)c2cc(Cl)c(C)cc2OC)CC1	-105.2%*	-1.0%	-16.8%	0.0%
CCN1/C(=C\C=C(C(C)=O)C(C)=O)Sc2ccccc21	i	u	8.1%	-1.6%
N/C(=N\OC(=O)COc1ccc(Cl)cc1Cl)c1cccnc1	i	14.0%	7.94µM*	-0.3%[46.1 µM]
O=C(OCc1ccccc1)c1ccccc1	i	2.1%	2.2%	10.1%
COc1ccc(-c2csc(N3CCOCC3)n2)cc1OC	i	4.6%	14.1µM*	-0.2%
CCc1ccc(-c2nc3c(=O)n(C)c(=O)nc-3n(CC)n2)cc1	x	-0.4%	-80.1%	x
COc1ccc(NC(=O)CSCc2cc(=O)c3cc(Cl)ccc3[nH]2)cc1	x	1.2%	x	x
COc1ccc2c(c1)CC/C2=N\OC(=O)c1ccccc1C	i	2.8%	11.2µM*	-8.1%
COc1ccc(CNC(=O)Nc2cccc(Cl)c2)cc1	i	7.4%	7.08µM*	11.0%
COc1cccc2cc(NC(=O)C3CCCCC3)c(=O)oc12	i	4.9%[38.3 µM]	6.31µM*	-3.4%
O=[N+]([O-])c1cccc(-c2nnc(-c3ccccc3)o2)c1	i	2.9%	72.1%	x
CSc1ccc(C(=O)N2CCc3c(cnc(C)c3CNC(=O)c3cncs3)C2)cc1	x	-0.4%	x	x
CC(C)(C)NC(=O)C(=O)N/N=C/c1ccc(Br)cc1	i	4.1%	3.0%	-4.7%
Cc1c(C(=O)N2CCN(C)CC2)oc2ccc(Br)cc12	i	-1.4%	12.6µM*	-0.3%
Clc1ccc(-c2cc(COc3ccccc3)on2)cc1	i	-0.5%	10µM*	-0.5%
COc1c(OC(C)=O)ccc(/C=C/c2ccc3ccccc3n2)c1[N+](=O)[O-]	i	10µM*	u	x
COC(=O)Cc1c(OC)ccn(CCc2c[nH]c3ccccc23)c1=O	i	0.2%	2.24µM*	0.3%
Nc1c(C(=O)c2ccccc2)sc(Nc2ccc(Cl)c(Cl)c2)c1C(=O)Nc1ccccc1	x	15.8µM*	x	x
O=C(O)CCC(=O)c1ccc2c(c1)OCCCO2	i	2.2%	9.3%	-3.4%
O=c1c2ccccc2sn1-c1ccccc1	-106.7%*	4.0%	16.2%	0.3%
CNc1nc(N2CCCN(C)CC2)nc2cc(OC)c(OC)cc12	x	2.6%	-21.5%	x
SMILES	Akt phos inh	PINK1 expr mod	BRCA1 expr act	TCR act
COCCn1c(=O)c(-c2ccc(Cl)cc2)nc2cnc(N3CCOCC3)nc21	x	-0.3%	x	x
Cc1ccc2c(c1)sc1nc(=O)n(-c3cccc(Cl)c3)c(=O)n12	i	0.3%	1.41µM*	0.2%
N#C/C(=N\Nc1ccc(Br)cc1)C(=N)N1CCOCC1	i	1.1%	10µM*	-9.2%
COc1ccc(N/C=C/C(=O)C(C)(C)C)cc1	i	1.4%	13.4%	-6.1%
Nc1nc(COc2ccc3ccccc3c2)cs1	i	4.0%[38.3 µM]	6.31µM*	-1.7%
CC(C)(C)S(=O)(=O)/C(C#N)=N/Nc1ccc(Cl)cc1	i	28.2µM*	-53.9%	-1.5%
CCc1ccc(NC(=S)N2CCCC2)cc1	i	-0.8%	u	1.8%
